Among all 2,500 compounds or so, about 1,100 (44%) were called active.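 The calls were made as follows: active = inhibition above 50% at 4 µM in the single-point screen; inactive = inhibition of 50% or less.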 So high a share suggests a set chosen from earlier hits. The list shows a part of the results.
Test: TNF-a-driven NF-kB reporter inhibitors, primary screen, selectivity assay for NOD1/NOD2 signaling inhibitor project, cell-based, HEK293T NF-kB-Luc, luminescence (AID 1852)
Details: TNF-a induced, 14 h, at 4 µM, stronger effect = higher value

inhibition, active:
C/C(=N\NC(=O)c1nnn(-c2nonc2N)c1CN(C)c1ccccc1)c1ccccc1O 92.8%
O=C(CSC1=NNC(c2ccccn2)S1)Nc1ccccc1 (centres undefined) 50.1%
O=C(Nc1ccc(Cc2ccncc2)cc1)c1ccc(S(=O)(=O)N2CCCC2)cc1 50.3%
Cc1nc2ccc(NC(=O)c3cc(S(=O)(=O)N(C)c4ccccc4)ccc3Cl)cc2s1 54.6%
CCc1ccc(NC(=O)C2CCN(S(=O)(=O)c3ccc4c(c3)CC(C)N4C(C)=O)CC2)cc1 (centres undefined) 70%
CCCCCCc1cc2cc(-c3nnc(-c4cc(OC)c(OC)c(OC)c4)o3)c(=O)oc2cc1O 69.4%
Cc1ccc(-n2nc3c(=O)n(C(C)C(=O)NCCCc4ccccc4)nc(C)c3c2C)cc1 (centres undefined) 53.9%
Cc1nc2ccc(NS(=O)(=O)c3ccc4c(c3)OCCO4)cc2s1 72.1%
C[C@H]1O[C@@H](O[C@H]2[C@@H](O)C[C@H](O[C@H]3[C@@H](O)C[C@H](O[C@H]4CC[C@@]5(C)[C@H](CC[C@@H]6[C@@H]5C[C@@H](O)[C@]5(C)[C@@H](C7=CC(=O)OC7)CC[C@]65O)C4)O[C@@H]3C)O[C@@H]2C)C[C@H](O)[C@@H]1O 104%
O=C(Oc1c(-c2ccccc2)c(=O)n2c3c(cccc13)CC2)c1ccccc1 75.1%
Cc1ccc(C(=O)NC(=C(Cl)Cl)S(=O)(=O)c2ccccc2)cc1 97.7%
Cc1cc(Br)ccc1NC(=O)c1cnc(N2CCN(c3ccccn3)CC2)c2ccccc12 73.3%
CC(=O)NC(c1cccs1)c1cc([N+](=O)[O-])c2cccnc2c1O (centres undefined) 105%
COc1ccc(OC)c(/C=C/c2ccc3cccc(O)c3n2)c1 105%
O=C(NCc1cccnc1)/C(=C/c1ccc(-c2ccc(Cl)cc2)o1)S(=O)(=O)c1ccccc1 85.2%
O=C(/C(=C/c1ccc(Cl)cc1)c1nc2ccccc2[nH]1)c1cccs1 106%
O=c1c2cc(Br)ccc2nc(-c2cccc(C(F)(F)F)c2)n1O 65%
CCOC(=O)/C=C/C(=O)Nc1cccc([N+](=O)[O-])c1 72.3%
c1ccc(N2CCN(c3ncnc4sc5c(c34)CCC5)CC2)cc1 57.1%
COc1ccc(-n2c(C)c(C(C)=O)c3cc(O)ccc32)cc1 72.1%
Cc1noc(C)c1CSc1nc2ccccc2nc1NS(=O)(=O)c1ccc(Cl)cc1 102%
CCOC(=O)C1=C(Cc2ccc(C)cc2)C(=O)c2ccccc2C1=O 61.3%
COc1cccc(-n2nnnc2S(C)(=O)=O)c1 79.5%
O=C(NCc1ccco1)c1sc(=S)n2c1[nH]c(=O)c1ccccc12 54.1%
N#C/C(=C(/O)COC(=O)COc1ccc(Cl)cc1)c1nc2ccccc2[nH]1 108%
O=C(Nc1nc(-c2ccccn2)cs1)c1cc(Cl)ccc1[N+](=O)[O-] 105%
CC1=C(C(=O)OCc2ccc3c(c2)OCO3)C(c2ccc(F)cc2)NC(=O)N1 (centres undefined) 104%

inhibition, inactive:
CCS(=O)(=O)c1nnnn1-c1ccccc1S(C)(=O)=O 43.2%
O=C(CN1CCN(c2ccccn2)CC1)Nc1cccc(Br)c1 13.8%
COc1ccc(C(C)=O)cc1COC(=O)c1cc2ccccc2cc1O 12.5%
Cc1ccc(-c2nc(NC(=O)c3nn(C)cc3[N+](=O)[O-])sc2C)cc1 39.6%
Cc1cc(/C=C2\SC(=S)N(C)C2=O)c(C)n1-c1ccc(O)cc1 24.7%
Cc1cc(C(=O)Nc2ccccc2C(=O)O)ccc1NC(=O)COc1ccccc1Cl -11.7%
Cc1[nH]n(-c2ncc(-c3ccccc3)s2)c(=O)c1C(c1ccc(Cl)cc1)C(C#N)C#N (centres undefined) 28.2%
CC1CC(C)C[N+](=C2C=C(N3CCCC3)CC(C)(C)C2)C1 (centres undefined) 49.7%
CN(C1=C(NC(=O)c2ccc(Cl)cc2)C(=O)c2ccccc2C1=O)c1ccccc1 21.3%
COc1ccc(S(=O)(=O)c2c(O)cc(C)c(NS(=O)(=O)c3ccccc3)c2C)cc1 46.9%
CCCCOC(=O)c1[nH]c2c(c1C)C(=O)CC(c1cc(OC)c(OC)c(OC)c1)C2 (centres undefined) 47.1%
Cc1ccc(C(=O)Nc2sc3c(c2C(=O)O)CCCC3)o1 -42.9%
CCOC(=O)c1cnn(Cc2cccc(Cl)c2)c1C -4.9%
COc1ccc(C(C)=O)cc1Cn1c(=O)cc(C)[nH]c1=O 40.6%
CCOc1ccccc1C(=O)N1CCN(C(c2ccccc2)c2ccccc2)CC1 22.1%
COc1cccc2sc(N(CCCN(C)C)C(=O)CCS(=O)(=O)c3ccccc3)nc12 44.2%
N#C/C(=C(/O)COC(=O)COc1cccc(Br)c1)c1nc2ccccc2[nH]1 33%
Cc1nc2cc(NC(=O)c3ccc([N+](=O)[O-])s3)ccc2s1 31.8%
O=C(CCC(=O)Nc1ccc(Br)cc1)N/N=C/c1ccccc1O 49.3%
Oc1ccc(Cl)cc1/C=C/c1ccc2cccc(O)c2n1 8.6%
Cc1ccc(OCCn2c(NC(=O)c3ccco3)nc3ccccc32)cc1 19.6%
Fc1cccc(NC(=S)NNc2c3ccccc3nc3ccccc23)c1 20.7%
O=C(Nc1cccc(S(=O)(=O)N2CCCCC2)c1)Nc1ccc(Cl)cc1Cl -29.7%
Cc1ccc(NS(=O)(=O)c2ccc3c(c2)C(=O)c2ccccc2C3=O)c(C)c1 2.1%
CC(C)Cn1c(N2CCN(C(=O)/C=C/c3ccccc3)CC2)nc2ccccc21 0.5%
COC(=O)c1ccc2c(c1)C(C)(C)C(/C=C/c1ccccc1O)=[N+]2C -7.6%
CCCCC(=O)/C=C/n1c(=S)oc2ccccc21 -6.6%
COc1ccc(Cl)cc1NC(=O)CSc1nnc(Cc2cccn2C)n1-c1ccc(F)cc1 35.1%
Cc1c(Cc2ccccc2)c(=O)oc2cc(O)cc(O)c12 -8.9%
C=CCn1c(O)c(N=NC(=S)Nc2cccc(OC)c2)c2ccccc21 12%
COc1cc(/C=C2\SC(=S)N(CCC(=O)Nc3ccccc3)C2=O)cc(OC)c1OC 6.8%
COCCn1c(C)cc(C(=O)CSc2ncnc3sc4c(c23)CCC4)c1C 14.2%

— PubChem BioAssay AID1852 (Sanford-Burnham Center for Chemical Genomics, 2009)
